Records with an inconclusive call do not appear. A number with no mark means an inactive call. Calls of active or inactive are those of the source. Calls follow the shape of the dose curve; as a rule, active = well fitted inhibition curve with a large enough effect; inconclusive = small, poorly fitted or top-dose-only effect; inactive = flat fitted curve, though single readings scatter.
Test system: HaCat
Test: Cytotoxic Profiling of Annotated Libraries Using Quantitative High-Throughput Screening (AID 1296008); also: nearly all actives have a fitted effect of over 60% in size
Conditions: Five cell lines viability, CellTiter-Glo ATP luminescence, 48-72 h; max response: stronger effect = lower value
Summary of the method: (§1)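 Cells exposed to compounds for 48 or 72 hr at 37 degrees Celsius. Viability read as ATP-coupled luminescence with CellTiter-Glo after 10 min at room temperature.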
% is scaled to controls: 0 for no effect and ±100 for the full control effect; potency is read from the fitted curve at half-maximal effect.

Row | Compound | outcome | max response
1 | CN(Cc1cccc(-c2ccncc2)c1)C(=O)Oc1ccc(-c2ccc(C(N)=O)cc2)cc1 | inactive | –
2 | CN(C(=O)C(c1ccccc1)c1ccccc1)[C@H](CN1CC[C@H](O)C1)c1ccccc1 | inactive | –
3 | C/C=C(\C)C(=O)OC1CC2C(CC=C3CC(OC4CC(OC)C(OC5CC(OC)C(OC6CC(OC)C(OC7CC(OC)C(O)C(C)O7)C(C)O6)C(C)O5)C(C)O4)CCC32C)C2(O)CCC(C(C)=O)C12C (stereo not given) | inactive | –
4 | CN=C(NS(=O)(=O)c1ccc(Cl)cc1)N1C[C@H](c2ccccc2)C(c2ccc(Cl)cc2)=N1 | – | -7.89%
5 | Cc1c(N[C@@H](c2nnc(-c3ccc(C#N)cc3)o2)[C@H](C)O)ccc(C#N)c1Cl | – | -11%
6 | CC12CCC3C(C1)c1c(cc(O)c(C(=O)c4ccccc4)c1OC3(C)C)O2 (stereo not given) | – | -1.85%
7 | CN1C(=O)[C@@H](Cc2c[nH]c3ccccc23)N=C(c2ccccc2F)c2ccccc21 | – | -23.4%
8 | CN1CCC2=C(C1)c1ccccc1Cc1ccccc12 | inactive | –
9 | CCOc1ccc(Oc2ccc(OCc3cc(F)ccc3F)cc2)c(N)c1 | – | -5.94%
10 | CCCN(CCC)[C@@H]1CCc2ccc3[nH]c(C#N)cc3c2C1 | inactive | –
11 | Cc1ccc2c(c1)[C@H]1CN(C)CC[C@H]1N2C(=O)CSc1nnnn1-c1ccc(Cl)cc1 | inactive | –
12 | CC(=O)OC[C@]12[C@H](OC(C)=O)C(=O)[C@@H]3[C@@H](O)[C@@]14O[C@@]3(C)COC(=O)c1cccnc1[C@@H](C)[C@H](C)C(=O)O[C@@H]([C@H](OC(C)=O)[C@@H]2OC(C)=O)[C@]4(C)O | inactive | –
13 | CN1C(=O)N(c2ccc(C#N)c(C(F)(F)F)c2)C(=O)[C@@]1(CO)c1ccccc1 | – | 0.274%
14 | CCCCCn1cc(C(=O)Oc2cccc3cccnc23)c2ccccc21 | – | 2.86%

Test system: KB-3-1
Test: as above
Conditions: Five cell lines viability, CellTiter-Glo ATP luminescence, 48-72 h; max response: stronger effect = lower value
Summary of the method: as §1

Row | Compound | Potency | max response | outcome
15 | CC1=CC(=O)[C@@H](O)[C@@]2(C)C1C[C@H]1OC(=O)[C@H](O)[C@@]3(O)[C@@H](C)[C@@H](O)[C@H](O)C2[C@@]13C (stereo not given in full) | 6.4 µM (active) | – | –
16 | CN(Cc1cccc(-c2ccncc2)c1)C(=O)Oc1ccc(-c2ccc(C(N)=O)cc2)cc1 | – | 1.21% | –
17 | CN(C(=O)C(c1ccccc1)c1ccccc1)[C@H](CN1CC[C@H](O)C1)c1ccccc1 | – | -3.45% | –
18 | Fc1cc(F)c2c(c1)C1C=CCC1C(c1cccnc1)N2 (stereo not given) | 4.61 µM (active) | – | –
19 | C/C=C(\C)C(=O)OC1CC2C(CC=C3CC(OC4CC(OC)C(OC5CC(OC)C(OC6CC(OC)C(OC7CC(OC)C(O)C(C)O7)C(C)O6)C(C)O5)C(C)O4)CCC32C)C2(O)CCC(C(C)=O)C12C (stereo not given) | – | – | inactive
20 | CN=C(NS(=O)(=O)c1ccc(Cl)cc1)N1C[C@H](c2ccccc2)C(c2ccc(Cl)cc2)=N1 | – | -19.1% | –
21 | COC1CC(O[C@H]2CC[C@@]3(C)C(CCC4C3CC[C@]3(C)C(C5=CC(=O)OC5)CCC43O)C2)OC(C)C1OC1OC(COC2OC(CO)C(O)C(O)C2O)C(O)C(O)C1O (stereo not given in full) | 2.76 µM (active) | – | –
22 | Cc1c(N[C@@H](c2nnc(-c3ccc(C#N)cc3)o2)[C@H](C)O)ccc(C#N)c1Cl | – | -17.4% | –
23 | CC12CCC3C(C1)c1c(cc(O)c(C(=O)c4ccccc4)c1OC3(C)C)O2 (stereo not given) | – | -6.92% | –
24 | CN1C(=O)[C@@H](Cc2c[nH]c3ccccc23)N=C(c2ccccc2F)c2ccccc21 | – | -7.12% | –
25 | C=C(C)[C@@]12O[C@@H]1[C@@]1(C)C(=CC2=O)CC[C@@H](OC(C)=O)[C@@H]1C | 13 µM (active) | – | –
26 | c1ccc([C@@H]2C[C@H]2NC2CCNCC2)cc1 | – | -11.5% | –
27 | CC[C@H](O)[C@@H](C)[C@H]1O[C@@H]1C[C@H](C)/C=C/C=C(\C)[C@H]1OC(=O)C[C@H](O)CC[C@@](C)(O)[C@@H](OC(C)=O)/C=C/[C@@H]1C | 0.0052 µM (active) | – | –
28 | C=C1C2(C)CC3C(C)(O)C4=CC(=O)OC(C)(C)C4=CCC3(C)C13C(=O)OC(C)C3(O)C2=O (stereo not given) | – | -10.5% | –
29 | CN(C)[C@@H]1C(=O)C(C(N)=O)=C(O)[C@@]2(O)C(=O)C3=C(O)c4c(O)ccc(Cl)c4[C@@](C)(O)C3C[C@@H]12 (stereo not given in full) | – | -13.4% | –
30 | CC(=O)O[C@H]1C[C@]2(O)[C@@H]3CC[C@@H]4C[C@@H](O)CC[C@]4(C)[C@H]3CC[C@]2(C)[C@H]1c1ccc(=O)oc1 | 0.058 µM (active) | – | –

Row | Compound | Potency | max response | outcome
31 | CN1CCC2=C(C1)c1ccccc1Cc1ccccc12 | – | -19% | –
32 | C=C(C)C(=O)O[C@H]1[C@@H]2[C@H](C)C(=O)O[C@@H]2C[C@@H](C)[C@@H]2C=CC(=O)[C@]21C | 3.21 µM (active) | – | –
33 | CCOc1ccc(Oc2ccc(OCc3cc(F)ccc3F)cc2)c(N)c1 | – | -0.382% | –
34 | CCN1C[C@]2(COC)CC[C@H](O)[C@@]34C5C[C@@H]6[C@@H](OC)C[C@@](OC(C)=O)(C5[C@@H]6OC(C)=O)[C@H]([C@H](OC)C23)[C@@H]14 (stereo not given in full) | – | -0.111% | –
35 | CC(C)[C@H](NC(=O)c1nn(Cc2ccc(F)cc2)c2ccccc12)C(N)=O | – | 0.24% | –
36 | CCCN(CCC)[C@@H]1CCc2ccc3[nH]c(C#N)cc3c2C1 | – | – | inactive
37 | Cc1ccc2c(c1)[C@H]1CN(C)CC[C@H]1N2C(=O)CSc1nnnn1-c1ccc(Cl)cc1 | – | -5.2% | –
38 | COC1CCCC(C)OC(=O)Cc2cc(O)cc(O)c2C(=O)C1 (stereo not given) | 4.04 µM (active) | – | –
39 | C[C@]12CC[C@H](O)C[C@@H]1CC[C@@H]1[C@@H]2CC[C@]2(C)C(=O)CC[C@@H]12 | – | – | inactive
40 | CC(=O)OC[C@]12[C@H](OC(C)=O)C(=O)[C@@H]3[C@@H](O)[C@@]14O[C@@]3(C)COC(=O)c1cccnc1[C@@H](C)[C@H](C)C(=O)O[C@@H]([C@H](OC(C)=O)[C@@H]2OC(C)=O)[C@]4(C)O | – | 7.87% | –
41 | CN1C(=O)N(c2ccc(C#N)c(C(F)(F)F)c2)C(=O)[C@@]1(CO)c1ccccc1 | – | 2.44% | –
42 | CCCCCn1cc(C(=O)Oc2cccc3cccnc23)c2ccccc21 | – | -8.4% | –
43 | COC(=O)C12C(=O)C(C)(O)C(=O)C1(C)C(C)=CC1C34CCC(OC3=O)C(C)(C)C4CCC12C (stereo not given) | – | -12.2% | –
44 | CC1=CC2OC3CC(O)[C@](C)([C@@]2(C)C(O)C1=O)[C@]31CO1 (stereo not given in full) | 7.31 µM (active) | – | –
45 | CN1Cc2c(ccc3c2OCO3)[C@@H]2[C@H]1c1cc3c(cc1C[C@@H]2O)OCO3 | 2.86 µM (active) | – | –
